Only some compounds are listed: those with a hit (about 0.54% of all), similar ones and a draw of the others.
AT treatment = qHTS Assay for Identifying a Potential Treatment of Ataxia-Telangiectasia; Potency, µM (highest dose often 57.5 µM), for the others: at the top dose activation, actives largely listed as activators; actives 0.19% (n = 320,000); F2112 A-T fibroblasts, KAP-1 phosphorylation AlphaLISA; neocarzinostatin DNA damage 30 min before lysis; also: potency is read from the fitted curve at half-maximal effect; % of control where 0% means no effect; nearly all actives have a fitted effect of over 45% in size
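hTERT-immortalized A-T patient fibroblasts (F2112), 500 cells/well in OPTI-MEM, 1% FBS, got compounds for 60 min, then NCS for 30 min at 37C. Lysates were then assayed for phospho-KAP-1 by AlphaLISA (anti-pKAP1 donor, anti-KAP1 acceptor beads), 6 hr at 25C.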
TRPML1 agonist = qHTS for Agonists of the Human Mucolipin Transient Receptor Potential 1 (TRPML1). Mucolipin-1 (Homo sapiens), Q9GZU1. TRPML1-expressing cells, Ca2+ dye fluorescence, FDSS. activation, % (no concentration beside the values). actives 0.12% (n = 410,000). AID 624414, 2012; in the data active = activation above about 50%; inconclusive = mostly about 30% to 49%; also: 0% is about no effect
Target sequence (Q9GZU1 whole entry, looked up): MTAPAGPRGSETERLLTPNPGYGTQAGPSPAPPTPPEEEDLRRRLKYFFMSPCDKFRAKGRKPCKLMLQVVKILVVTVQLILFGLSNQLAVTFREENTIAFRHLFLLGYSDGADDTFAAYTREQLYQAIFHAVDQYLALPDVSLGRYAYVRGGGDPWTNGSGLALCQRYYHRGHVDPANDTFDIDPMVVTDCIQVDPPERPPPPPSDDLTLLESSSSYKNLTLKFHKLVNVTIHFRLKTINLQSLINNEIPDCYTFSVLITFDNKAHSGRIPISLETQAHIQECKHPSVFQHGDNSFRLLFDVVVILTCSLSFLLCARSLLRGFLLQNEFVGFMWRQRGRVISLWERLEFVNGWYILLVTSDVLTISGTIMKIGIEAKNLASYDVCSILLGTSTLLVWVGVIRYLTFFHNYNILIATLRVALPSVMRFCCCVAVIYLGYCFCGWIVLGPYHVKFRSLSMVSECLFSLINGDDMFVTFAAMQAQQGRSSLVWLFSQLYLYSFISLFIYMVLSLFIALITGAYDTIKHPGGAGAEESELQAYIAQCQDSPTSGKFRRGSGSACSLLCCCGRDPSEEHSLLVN
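Tet-induced TRPML1-DL cells, 1,500 per well, cultured overnight, were loaded with a no-wash Ca2+ dye for 45–90 min. Calcium fluorescence was recorded on the FDSS for 110 s after compound addition, before the EC80 agonist (4 uM 54-4) was added.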
Vif-A3G inh = qHTS for Inhibitors of Vif-A3G Interactions: qHTS; actives 0.076% (n = 410,000); AID 602310, 2012; HeLa A3G-eYFP + Vif (tagged APOBEC3G with the HIV-1 protein that degrades it), YFP fluorescence, overnight; Potency, µM (titrated, usually from 46.1 µM), inactives show at the top dose activity, negative = active, usual class: inhibitors; also: potency is read from the fitted curve at half-maximal effect; % is scaled to controls: 0 for no effect and ±100 for the full control effect; nearly all actives have a fitted effect of over 60% in size
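HeLa cells stably expressing Vif and C-terminally eYFP-tagged A3G, seeded overnight at 37 deg C, then exposed to compound by pintool overnight at 37 deg C. Rise in yellow fluorescence (Ex 488/Em 500-530, Acumen) marks blocked Vif-driven A3G degradation.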
Vif-APOBEC3F blk = qHTS for Inhibitors of Vif-A3F Interactions: qHTS. Potency, µM (highest dose often 46.1 µM), inactives show at the highest dose activity, negative = active. actives 0.2% (n = 390,000). HeLa A3F-eYFP + Vif (tagged APOBEC3F with the HIV-1 protein that degrades it), YFP fluorescence increase; also: potency is read from the fitted curve at half-maximal effect; % of control where 0% means no effect; nearly all actives have a fitted effect of over 65% in size
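Fluorescence increase (Ex 488/Em 500-530) after overnight compound treatment at 37 deg C flags inhibition of Vif-driven A3F-eYFP loss in stable HeLa A3F-eYFP/Vif cells seeded overnight beforehand.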
TRPML1 inh = qHTS for Inhibitors of the Human Mucolipin Transient Receptor Potential 1 (TRPML1) | actives 0.02% (n = 390,000) | Mucolipin-1 (Homo sapiens), Q9GZU1 | AID 624415, 2012 | activity change, negative = inhibition, % (concentration not given with the values) | TRPML1-inducible cells, Ca2+ dye fluorescence, FDSS; active compounds read low; inhibition of EC80 agonist-evoked calcium signal; in the data active = activity change below about -50%; inconclusive = between about -30% and that limit;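 also: stimulus is agonist 54-4 at its EC80 concentration; % is scaled to controls: 0 for no effect and ±100 for the full control effect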
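Tet-induced TRPML1-DL cells loaded with Ca8 no-wash calcium dye were read kinetically on FDSS. Compound addition was followed by EC80 agonist 54-4 (4 uM final); inhibition was read over 110 s.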
* hit, by the source's call; i = inactive; u = inconclusive; x = no result given; ! = a repeat was not active. Unless noted, calls follow the shape of the dose curve; as a rule, active = well fitted curve in the direction sought with a large enough effect; inconclusive = small, poorly fitted or top-dose-only effect, or another doubt; inactive = no such curve, though single readings can be large; an effect the other way counts as inactive or inconclusive.

SMILES	AT treatment	TRPML1 agonist	Vif-A3G inh	Vif-APOBEC3F blk	TRPML1 inh
CCCc1nn(C)c(C(=O)Nc2ccc(C(C)(C)C)cc2)c1Cl	35µM*	2	-1%	-17%	2
CN(C)S(=O)(=O)c1ccc(C(=O)NCCS(=O)(=O)N2CCN(c3ccccc3)CC2)cc1	x	1	8%	-1%	-1
Cc1ccc2nc(SCC(=O)Nc3ccccc3N3CCOCC3)c(C#N)cc2c1	x	7	u	-3%	15
Cc1ccccc1C([O-])=Nc1ccc[n+](-c2nc3ccccc3nc2NS(=O)(=O)c2ccccc2)c1	-3%	1	-7%	13µM*	23
O=C(Nc1ccc(F)cc1)N(CCCN1CCOCC1)Cc1cc2cc3c(cc2[nH]c1=O)OCCO3	14µM*	-1	-7%	-6%	29
O=C(NCC1CCCO1)c1nn2c(C(F)(F)F)cc(-c3cc(Br)cs3)nc2c1Br (configuration not stated)	5%	-1	-9%	10µM*	0
CCCn1c(=N)c(C(=O)NCc2cccnc2)cc2c(=O)n3cc(C)ccc3nc21	x	4	3%	-9%	4
O=C(CN1CCN(c2ccccn2)CC1)Nc1cccc(F)c1	-2%	2	0%	4%	7
CCN1CCN(S(=O)(=O)c2ccc(Cl)c(C(=O)Nc3cc(Cl)ccc3N3CCOCC3)c2)CC1	4%	74*	-7%	3%	-20
Cc1cc2nc(-c3ccc(SCC(=O)Nc4ccc(S(=O)(=O)N5CCCC5)cc4)nc3)[nH]c2cc1C	2%	0	-7%	11µM*	-7
O=c1[nH]c2ccccc2nc1/C=C(\O)c1cccs1	9%	79*	u	10µM*	-17
CCN(CC)c1ccc(/C=C/c2cc(-c3ccccc3)c3ccccc3n2)cc1	11µM*	0	u	u	-19
O=c1c(-c2nc3ccccc3s2)cccn1Cc1ccccc1	u	-1	-8%	4%	5
COc1ccc(C(=O)Nc2cc3c4c(c2)CC(=O)N4CCC3)cc1	11%	55*	-15%	7%	u
Cc1cc(NC(=O)CSc2nc(Cc3ccc(O)cc3)c(C)[nH]2)no1	-9%	1	5%	-3%	-54*
CC(=O)Nc1ccc(S(=O)(=O)Nc2nc3ccccc3nc2N2CCCCCC2)cc1	-5%	0	0%	-1%	-10
CCN1CCc2c(sc(NC(=O)c3ccc(S(=O)(=O)N4CCOCC4)cc3)c2C(N)=O)C1	24%	0	-1%	-2%	4
Cc1cccc(N2CCN(c3ncnc4c3c(-c3ccccc3)cn4-c3ccccc3)CC2C)c1 (configuration not stated)	x	51*	0%	4%	-26
N#Cc1cc(-c2ccccc2)nc(NN)n1	-11%	1	0%	12%	0
Cc1cc(C)c(OCCOCCn2c(-c3ccc(Cl)cc3)nc3ccccc3c2=O)c(C)c1	x	-1	-2%	3%	-6
Cn1nnnc1SCCNCc1ccccc1OCc1ccccc1Cl	4%	0	-1%	7%	-3
Nc1c(C(=O)O)sc2nc(-c3ccc(F)cc3)cc(-c3ccccc3)c12	-8%	0	-18%	11µM*	-11
CCCCNc1c2c3c(cccc3n(C)c1=O)C(=O)c1ccccc1-2	u	89*	1%	u	-15
CCOC(=O)CCc1ccc(NC(=O)/C=C/c2ccc([N+](=O)[O-])o2)cc1	x	0	7.9µM*	11µM*	-7
Cc1c(Cl)cccc1-c1ccc(/C=C(\C#N)c2nc3ccccc3[nH]2)o1	x	30	u	13µM*	5
SMILES	AT treatment	TRPML1 agonist	Vif-A3G inh	Vif-APOBEC3F blk	TRPML1 inh
COc1ccc2c(c1)C/C(=C\c1ccc(N(C)C)cc1)C2=O	x	72*	u	x	x
Cc1cccc(C)c1NC(=O)CN(Cc1ccc(Br)cc1)S(=O)(=O)c1ccccc1	x	1	4%	-3%	29
CCN(CC)c1ccc(/C=C/c2ccccn2)cc1	x	27	3.2µM*	x	x
CCOC(=O)c1c(C)[nH]c(C)c1S(=O)(=O)NCC(=O)NCc1ccccc1C	x	0	-2%	3%	19
COc1ccc(C(=O)N(Cc2ccco2)Cc2cccs2)c(OC)c1	x	0	-1%	x	x
COCCCNC(=S)N/N=C/c1ccc(O)cc1	0%	0	1%	0%	-7
Cn1cccc1/C=C1\CC(C(C)(C)C)C/C(=C\c2cccn2C)C1=O (configuration not stated)	-6%	15	7.9µM*	u	-11
COCC(=O)OCc1cc2cccc(C)c2[nH]c1=O	12%	0	1%	-17%	-27
COc1cc(/C=C/C(=O)CC(=O)/C=C/c2ccc(O)c(OC)c2)ccc1O	-25%	55*!	u	u	1
O=S(=O)([N-]c1nc2ccccc2nc1-n1cc[n+](Cc2ccccc2)c1)c1ccc(Cl)cc1	20µM*	0	-2%	u	-29
CCCCCCC[n+]1ccc(/C=C/c2c(C)[nH]c3ccccc23)c2ccccc21	x	3	9%	x	x
COc1ccccc1C1CCN(Cc2ccc(Cl)c(Cl)c2)CC1	25µM*	0	2%	10%	2
O=C(Nc1nnc(-c2ccc3c(c2)CCCC3)o1)c1ccc(Cl)cc1Cl	-7%	8	1%	-30%	10
CCCOC(=O)/C(=C\c1ccc([N+](=O)[O-])o1)NC(=O)c1ccccc1	0%	0	u	7.1µM*	-15
CCn1c(SCC(=O)N/N=C\c2ccccc2OCC(=O)O)nnc1-c1ccc(Cl)cc1	-8%	1	0%	8%	12
CCc1ccc(C2C(C(=O)Nc3ccccc3OC)=C(C)Nc3c(C(=O)Nc4ccc(C)cc4)cnn32)cc1 (configuration not stated)	x	1	-13%	-14%	21
O=C(N/N=C/c1c(O)n(-c2ccc(Cl)cn2)c(=O)c2ccccc12)C1CC1	-7%	0	-1%	-19%	-10
COc1ccc(CCNC(=O)COc2ccc(S(=O)(=O)NC(C)C)cc2Cl)cc1OC	-5%	0	4%	-1%	-61*
CN(C)c1ccc(/C=C2/C[N+](C)(C)C/C(=C/c3ccc(N(C)C)cc3)C2=O)cc1	x	2	u	10µM*	-6
NC(=O)N/N=C/c1ccc(-c2ccc([N+](=O)[O-])cc2)o1	14%	2	2%	5%	16
C#CCOCCOCCOCCNc1nc(N2CCN(C(=O)[C@H]([C@@H](C)CC)n3cc([C@@H](N)CO)nn3)CC2)nc(N2CCN(C(=O)[C@H]([C@@H](C)CC)n3cc([C@@H](N)CO)nn3)CC2)n1	40µM*	x	x	x	x
NC(=O)c1cc2ccc(O)cc2oc1=NCc1ccccc1	5%	59*	0%	-10%	-15
CN(C(=O)c1cc(C(=O)N(C)c2ccccc2)cc([N+](=O)[O-])c1)c1ccccc1	40µM*	1	-3%	7%	-8

Screening results (PubChem)
